Data on 30 compounds can be found in PubChem BioAssay (EPA / NIEHS).

Broadly, the AC50 is the concentration at which the activity in the assay is half-maximal.

Activity calls are given as the source filed them. The calls were made as follows: active = hit-call score of the fitted dose curve at least 0.9, where 1 is the maximum; inactive = score below 0.9.

Read-out in the first assay: Interferon-gamma inducible Protein 10 (IP10), CXCL10 (gene 3627)
The experiment in a line: BSK_hDFCGF_IP10: BioMAP Diversity Plus: hDFCGF Assay for Interferon-gamma inducible Protein 10 (IP10) Biomarker Activity (AID 2283053). As to conditions: primary human foreskin fibroblasts; actives raise or lower the signal. A digest of the protocol:
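IP-10 levels, quantified by ELISA, are taken from human foreskin fibroblast cultures 24 h after chemical treatment, with DMSO serving as negative control and baseline for bidirectional analysis.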
As for `Cc1occc(=O)c1O`, the result was inactive.

On to `CCCCC(CC)COC(=O)CCCCCCCC(=O)OCC(CC)CCCC` (centres undefined), for which the outcome was inactive.

On to `CC(C)NCC(O)c1ccc(O)c(O)c1` (centres undefined), for which the result was inactive.

As for `CC(=O)S[C@H](C(=O)N[C@H]1Cc2ccccc2[C@H]2CCC[C@@H](C(=O)O)N2C1=O)C(C)C`, the outcome was inactive.

`CC(=O)O`: the outcome was inactive.

Read-out in the next assay: Urokinase-type plasminogen activator receptor (uPAR), PLAUR (gene 5329)
The experiment in a line: BSK_CASM3C_uPAR: BioMAP Diversity Plus: CASM3C Assay for Urokinase-type plasminogen activator receptor (uPAR) Biomarker Activity (AID 2283054).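 Also: cell-surface uPAR protein level quantified by ELISA.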 As to conditions: primary human coronary artery smooth muscle cells; actives raise or lower the signal.
As to `CC(=O)OC1CC(C)OC(C)O1` (centres undefined), the result was inactive.

In the case of `CC(=O)OCC(COC(C)=O)OC(C)=O`, the outcome was inactive.

For the compound `CCCCc1nc2cccnc2n1Cc1ccc(-c2ccccc2-c2nnn[nH]2)cc1`, the result was inactive.

As to `O=C1OC(c2ccc(O)cc2)(c2ccc(O)cc2)c2ccccc21`, the outcome was inactive.

Turning to `Cc1cc(Cc2ccc(N)c(C)c2)ccc1N`, the result was inactive.

Turning to `CC(C)COC(=O)CCCCC(=O)OCC(C)C`, the outcome was inactive.

Take `CCCCC(CC)COP(=O)(OCC(CC)CCCC)OCC(CC)CCCC` (centres undefined): the outcome was inactive.

As to `O=C(Oc1ccccc1)c1cccc(C(=O)Oc2ccccc2)c1`, the outcome was inactive.

Take `CCCCOC(=O)CCCCC(=O)OCCCC`: the outcome was inactive.

Take `OCC(O)CO`: the result was inactive.

In the case of `O=NO`, the result was inactive.

For `CCCCCCC(CCCCCCCCCCC(=O)OCC(COC(C)=O)OC(C)=O)OC(C)=O` (centres undefined), the outcome was inactive.

Turning to `Nc1nc(Cl)nc2c1ncn2[C@H]1C[C@H](O)[C@@H](CO)O1`, the result was inactive.

For `Oc1ccc(O)cc1`, the result was inactive.

`C/C=C/C=C/C(=O)O`: the outcome was inactive.

As for `Cc1ccc(C(C)(C)C)c(O)c1`, the result was inactive.

Consider `CC(C)(C)c1ccccc1`, for which the outcome was inactive.

`CCCCC(CC)CO` (centres undefined): the outcome was inactive.

`N[C@@H](Cc1c[nH]c2ccccc12)C(=O)O`: the result was inactive.

With `Cc1ccc(-c2cc(C(F)(F)F)nn2-c2ccc(S(N)(=O)=O)cc2)cc1`, the concentration at half-maximal activity (AC50) was 30.4 µM (active).

Take `O=C(O)c1cccnc1`: the outcome was inactive.

On to `Nc1nc(=S)c2[nH]cnc2[nH]1`, for which the outcome was inactive.

In the case of `CSc1ccc(Oc2ccc(S(N)(=O)=O)cc2CN(C)C)cc1C`, the result was inactive.

`CC(=O)O[C@]1(C(C)=O)CC[C@H]2[C@@H]3C=C(Cl)C4=CC(=O)[C@@H]5C[C@@H]5[C@]4(C)[C@H]3CC[C@@]21C`: the result was inactive.

Consider `Cc1occc(=O)c1O`, for which the outcome was inactive.

Turning to `CCCCC(CC)COC(=O)CCCCCCCC(=O)OCC(CC)CCCC` (centres undefined), the result was inactive.

On to `CC(C)NCC(O)c1ccc(O)c(O)c1` (centres undefined), for which the result was inactive.

As to `CC(=O)S[C@H](C(=O)N[C@H]1Cc2ccccc2[C@H]2CCC[C@@H](C(=O)O)N2C1=O)C(C)C`, the result was inactive.

On to `CC(=O)O`, for which the outcome was inactive.

Read-out in another assay: Vascular cell adhesion molecule 1 (VCAM1), VCAM1 (gene 7412)
As to the kind of experiment: BSK_CASM3C_VCAM1: BioMAP Diversity Plus: CASM3C Assay for Vascular cell adhesion molecule 1 (VCAM1) Biomarker Activity (AID 2283055).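 Also: VCAM-1 protein level quantified by ELISA on the cells.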 The note with it: primary human coronary artery smooth muscle cells; actives raise or lower the signal.
In the case of `CC(=O)OC1CC(C)OC(C)O1` (centres undefined), the outcome was inactive.

As for `CC(=O)OCC(COC(C)=O)OC(C)=O`, the result was inactive.

Regarding `CCCCc1nc2cccnc2n1Cc1ccc(-c2ccccc2-c2nnn[nH]2)cc1`, the result was inactive.

Consider `O=C1OC(c2ccc(O)cc2)(c2ccc(O)cc2)c2ccccc21`, for which the outcome was inactive.

For `Cc1cc(Cc2ccc(N)c(C)c2)ccc1N`, the result was inactive.

On to `CC(C)COC(=O)CCCCC(=O)OCC(C)C`, for which the result was inactive.

As for `CCCCC(CC)COP(=O)(OCC(CC)CCCC)OCC(CC)CCCC` (centres undefined), the result was inactive.

`O=C(Oc1ccccc1)c1cccc(C(=O)Oc2ccccc2)c1`: the outcome was inactive.

As to `CCCCOC(=O)CCCCC(=O)OCCCC`, the result was inactive.

Turning to `OCC(O)CO`, the result was inactive.

As for `O=NO`, the result was inactive.

Consider `CCCCCCC(CCCCCCCCCCC(=O)OCC(COC(C)=O)OC(C)=O)OC(C)=O` (centres undefined), for which the outcome was inactive.

For the compound `Nc1nc(Cl)nc2c1ncn2[C@H]1C[C@H](O)[C@@H](CO)O1`, the result was inactive.

`Oc1ccc(O)cc1`: the AC50 was 9.44 µM (active).

On to `C/C=C/C=C/C(=O)O`, for which the outcome was inactive.

With `Cc1ccc(C(C)(C)C)c(O)c1`, the outcome was inactive.

As to `CC(C)(C)c1ccccc1`, the outcome was inactive.

In the case of `CCCCC(CC)CO` (centres undefined), the result was inactive.

`N[C@@H](Cc1c[nH]c2ccccc12)C(=O)O`: the result was inactive.

For `Cc1ccc(-c2cc(C(F)(F)F)nn2-c2ccc(S(N)(=O)=O)cc2)cc1`, the concentration at half-maximal activity (AC50) was 29.9 µM (active).

On to `O=C(O)c1cccnc1`, for which the result was inactive.

Regarding `O=C1NC(=O)C(c2ccccc2)(c2ccccc2)N1`, the result was inactive.

Take `Nc1nc(=S)c2[nH]cnc2[nH]1`: the result was inactive.

As to `CSc1ccc(Oc2ccc(S(N)(=O)=O)cc2CN(C)C)cc1C`, the result was inactive.

As to `CC(=O)O[C@]1(C(C)=O)CC[C@H]2[C@@H]3C=C(Cl)C4=CC(=O)[C@@H]5C[C@@H]5[C@]4(C)[C@H]3CC[C@@]21C`, the outcome was inactive.

For `Cc1occc(=O)c1O`, the result was inactive.

In the case of `CCCCC(CC)COC(=O)CCCCCCCC(=O)OCC(CC)CCCC` (centres undefined), the outcome was inactive.

For `CC(C)NCC(O)c1ccc(O)c(O)c1` (centres undefined), the result was inactive.

As to `CC(=O)S[C@H](C(=O)N[C@H]1Cc2ccccc2[C@H]2CCC[C@@H](C(=O)O)N2C1=O)C(C)C`, the result was inactive.

Consider `CC(=O)O`, for which the result was inactive.

Read-out in another assay: Collagen III, COL3A1 (gene 1281)
The experiment in a line: BSK_hDFCGF_CollagenIII: BioMAP Diversity Plus: hDFCGF Assay for Collagen III Biomarker Activity (AID 2283056). As to conditions: primary human foreskin fibroblasts; actives raise or lower the signal. A digest of the protocol: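 Response relative to DMSO, fitted in both directions, reflects ELISA-measured collagen III in human primary skin fibroblasts 24 h after compound addition.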
In the case of `CC(=O)OC1CC(C)OC(C)O1` (centres undefined), the outcome was inactive.

Take `CC(=O)OCC(COC(C)=O)OC(C)=O`: the result was inactive.

`CCCCc1nc2cccnc2n1Cc1ccc(-c2ccccc2-c2nnn[nH]2)cc1`: the outcome was inactive.

For the compound `O=C1OC(c2ccc(O)cc2)(c2ccc(O)cc2)c2ccccc21`, the AC50 was 30.2 µM (active).

With `Cc1cc(Cc2ccc(N)c(C)c2)ccc1N`, the result was inactive.

With `CC(C)COC(=O)CCCCC(=O)OCC(C)C`, the outcome was inactive.

With `CCCCC(CC)COP(=O)(OCC(CC)CCCC)OCC(CC)CCCC` (centres undefined), the outcome was inactive.

With `O=C(Oc1ccccc1)c1cccc(C(=O)Oc2ccccc2)c1`, the outcome was inactive.

Regarding `CCCCOC(=O)CCCCC(=O)OCCCC`, the result was inactive.

`OCC(O)CO`: the result was inactive.

As to `O=NO`, the outcome was inactive.

On to `CCCCCCC(CCCCCCCCCCC(=O)OCC(COC(C)=O)OC(C)=O)OC(C)=O` (centres undefined), for which the AC50 is 2.73 µM (active).

With `Nc1nc(Cl)nc2c1ncn2[C@H]1C[C@H](O)[C@@H](CO)O1`, the outcome was inactive.

With `Oc1ccc(O)cc1`, the AC50 was 20 µM (active).

Turning to `C/C=C/C=C/C(=O)O`, the result was inactive.

For `Cc1ccc(C(C)(C)C)c(O)c1`, the result was inactive.

With `CC(C)(C)c1ccccc1`, the result was inactive.

Take `CCCCC(CC)CO` (centres undefined): the outcome was inactive.

On to `N[C@@H](Cc1c[nH]c2ccccc12)C(=O)O`, for which the outcome was inactive.

With `Cc1ccc(-c2cc(C(F)(F)F)nn2-c2ccc(S(N)(=O)=O)cc2)cc1`, the outcome was inactive.

As to `O=C(O)c1cccnc1`, the result was inactive.

With `O=C1NC(=O)C(c2ccccc2)(c2ccccc2)N1`, the result was inactive.

On to `Nc1nc(=S)c2[nH]cnc2[nH]1`, for which the half-maximal activity concentration (AC50) is 26.1 µM (active).

For `CSc1ccc(Oc2ccc(S(N)(=O)=O)cc2CN(C)C)cc1C`, the result was inactive.

As for `CC(=O)O[C@]1(C(C)=O)CC[C@H]2[C@@H]3C=C(Cl)C4=CC(=O)[C@@H]5C[C@@H]5[C@]4(C)[C@H]3CC[C@@]21C`, the concentration at half-maximal activity (AC50) is 27 µM (active).

For `Cc1occc(=O)c1O`, the result was inactive.

As for `CCCCC(CC)COC(=O)CCCCCCCC(=O)OCC(CC)CCCC` (centres undefined), the result was inactive.

As for `CC(C)NCC(O)c1ccc(O)c(O)c1` (centres undefined), the result was inactive.

Consider `CC(=O)S[C@H](C(=O)N[C@H]1Cc2ccccc2[C@H]2CCC[C@@H](C(=O)O)N2C1=O)C(C)C`, for which the result was inactive.

Take `CC(=O)O`: the outcome was inactive.
